SMILES strings stand for the structures. Values without a mark were called inactive. Results filed as inconclusive are left out. Active and inactive are the calls of the source. Unless noted, the call rests on the fitted dose curve; in most records, active means well fitted curve in the direction sought with a large enough effect in the repeat runs; inconclusive means weak or mixed curves; inactive means no such curve, though single readings can be large; an effect the other way counts as inactive or inconclusive.

A short description of assay [1]: A CellTox Green Cytotoxicity Assay to monitor cytotoxicity in HEK293 cells - 32 hour (AID 1224881). Further: nearly all actives have a fitted effect of over 40% in size. Further: potency means the concentration at half of the fitted maximal effect. The gist of the method: (§1)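 Fluorescence from a DNA-binding dye excluded by viable cells was measured repeatedly in the same HEK293 wells (600 cells/well) during continuous compound exposure at 37 C. Each assay gives one read point: 0, 8, 16, 24, 32 or 40 h.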
Assay [2] in a line: A CellTox Green Cytotoxicity Assay to monitor cytotoxicity in HepG2 cells - 0 hour (AID 1224882). Further: nearly all actives have a fitted effect of over 35% in size. The gist of the method:
(§2)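 Real-time cytotoxicity: fluorescence of a cell-impermeant cyanine dye binding DNA of dead HepG2 cells, measured repeatedly (0–40 h) during compound exposure at 37 C. Cells seeded 600/well with reagent, dosed after 5 h.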

Assay [3] can be described thus: A CellTox Green Cytotoxicity Assay to monitor cytotoxicity in HepG2 cells - 32 hour (AID 1224883). Further: nearly all actives have a fitted effect of over 50% in size. The gist of the method: as §2
Assay [4] in a line: A CellTox Green Cytotoxicity Assay to monitor cytotoxicity in HEK293 cells - 8 hour (AID 1224884). Further: nearly all actives have a fitted effect of over 35% in size. The method, boiled down: as §1
A short description of assay [5]: qHTS RealTime-Glo MT Cell Viability Assay in HepG2 cells - 16 hour (AID 1224885). Further: nearly all actives have a fitted effect of over 50% in size. The gist of the method:
(§3)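 Tox21 10K library screened in qHTS format on HepG2 cells carrying RealTime-Glo reagents. Compounds were added after a 5 h preincubation, and the luminescent signal from continuous culture was measured repeatedly during 40 h treatment.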

The nature of assay [6]: qHTS RealTime-Glo MT Cell Viability Assay in HEK293 cells - 24 hour (AID 1224886). Further: top concentration of the series differs between compounds; nearly all actives have a fitted effect of over 50% in size. The gist of the method: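 Luminescence generated by NanoLuc from substrate produced by living HEK293 cells served as the viability signal. Each value reflects the reading at its stated time point during continuous 40 h compound exposure at 37 C.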
Assay [7] in a line: qHTS RealTime-Glo MT Cell Viability Assay in HEK293 cells - 8 hour (AID 1224887). Further: top concentration of the series differs between compounds; nearly all actives have a fitted effect of over 50% in size. The gist of the method: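 Luminescence, which tracks viable cell number through reduction of the prosubstrate to a NanoLuc substrate, was read over continuous 37 C culture. Cells (600/well) were premixed with reagent and rested 5 h before 23 nL of compound in DMSO was pinned.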
Assay [8] is described as follows: A CellTox Green Cytotoxicity Assay to monitor cytotoxicity in HEK293 cells - 16 hour (AID 1224888). Further: nearly all actives have a fitted effect of over 35% in size. The gist of the method:
as §1

Assay [9] in a line: qHTS RealTime-Glo MT Cell Viability Assay in HepG2 cells - 0 hour (AID 1224889). Further: nearly all actives have a fitted effect of over 50% in size. The gist of the method: as §3
The nature of assay [10]: A CellTox Green Cytotoxicity Assay to monitor cytotoxicity in HepG2 cells - 8 hour (AID 1224890). Further: nearly all actives have a fitted effect of over 45% in size. The gist of the method: as §2
Assay [11] is described as follows: qHTS assay to identify small molecule antagonists of the estrogen receptor alpha (ER-alpha) signaling pathway using the BG1 cell line in the presence of 0.1 nM 17-beta-estradiol - cell viability counter screen (AID 1259241). Further: nearly all actives have a fitted effect of over 40% in size. The method, boiled down:
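CellTiter-Fluor read (30 min, 37C) on ER-alpha/ERE-luc VM7Luc4E2 cells; 22 hr compound treatment; agonist 0.1 nM E2 final; same-well multiplex.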

The nature of assay [12]: qHTS assay to identify small molecule antagonists of the androgen receptor (AR) signaling pathway using the MDA cell line in the presence of 0.5 nM R1881 - cell viability counter screen (AID 1259242). Further: nearly all actives have a fitted effect of over 45% in size. The gist of the method: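 Live-cell protease activity was measured by CellTiter-Fluor fluorescence after 30 min. Before that, MDA-kb2 MMTV-luciferase cells had 16 hr at 37C without CO2, exposed to test compounds and 0.5 nM R1881 final.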

Assay [13] in a line: qHTS assay to identify small molecule phospholipidosis (PLD) inducers (AID 1259344; active means well fitted curve in the direction sought with a large enough effect; an effect the other way counts as inactive or inconclusive). The gist of the method: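 Accumulated phospholipid, stained red by LipidTOX during 24 h compound treatment of HepG2 cells at 37 C, is quantified from images as pit number and intensity, normalised per cell using Hoechst-stained nuclei.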
The nature of assay [14]: qHTS assay to identify small molecule HDAC inhibitors (AID 1259364). Further: top concentration of the series differs between compounds; nearly all actives have a fitted effect of over 45% in size. The gist of the method:
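Luminescence read after 30 min room-temperature HDAC-Glo incubation measures cellular class I/II HDAC activity. Compounds were applied for 2 hr at 37 C to HCT-116 wild-type cells seeded the day before.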

Assay [15] can be described thus: qHTS assay to identify small molecule HDAC inhibitors - cell viability counter screen (AID 1259365). The method, boiled down:
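To flag cytotoxic hits, 1,500 wild-type HCT-116 cells per well, plated the day before, receive test compounds for 2hr at 37 C before CellTiter-Glo reagent and a luminescence read.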

A short description of assay [16]: qHTS assay to identify small molecule agonists of the sonic hedgehog signaling (Shh) pathway - cell viability counter screen (AID 1259366). Further: nearly all actives have a fitted effect of over 50% in size. The gist of the method:
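Fluorescence from CellTiter-Fluor reports live cells in this counter screen. NIH/3T3-derived Gli1-Luc reporter cells receive test compounds for 24hr at 37C; reagent goes in at 23hr.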

Assay [17] can be described thus: qHTS assay to identify small molecule agonists of the sonic hedgehog signaling (Shh) pathway (AID 1259368; calls by dose curve;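 further: NIH/3T3-derived 3T3Gli1-Luc cells carrying a stable Gli1-driven firefly luciferase reporter; series mostly up to about 92 µM; nearly all actives have a fitted effect of over 15% in size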). The gist of the method:
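Luminescence was read after 30 min at room temperature with luciferase reagent. Before that, 3T3Gli1-Luc cells (NIH/3T3 clone, stable Gli1-Luc reporter; 2,000/well) were exposed to compounds for 24 hr at 37C, 5% CO2, compounds being added 4 hr post-plating.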

In assay [18] the target is Estrogen receptor (Homo sapiens) (UniProt P03372). Kind of assay: qHTS assay to identify small molecule antagonists of the estrogen receptor alpha (ER-alpha) signaling pathway using the BG1 cell line in the presence of 0.1 nM 17-beta-estradiol (AID 1259244). Further: nearly all actives have a fitted effect of over 50% in size. The gist of the method: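 Luciferase luminescence (ONE-Glo, 30 min at room temperature) was read after 22 hr at 37C exposure to compounds plus 17beta-estradiol at 0.1 nM final. Cells were VM7Luc4E2 with endogenous ER-alpha and an ERE-driven luciferase, pre-cultured 5 days in hormone-depleted medium.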

The nature of assay [19]: qHTS assay to identify small molecule antagonists of the sonic hedgehog signaling (Shh) pathway - cell viability counter screen (AID 1259367). Further: nearly all actives have a fitted effect of over 55% in size. The gist of the method: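 CellTiter-Fluor signal in conditioned medium-stimulated 3T3 Gli1-Luc cells, 23 hr compound exposure, 37C.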

Chain of Estrogen receptor (Homo sapiens) (P03372 whole entry, looked up): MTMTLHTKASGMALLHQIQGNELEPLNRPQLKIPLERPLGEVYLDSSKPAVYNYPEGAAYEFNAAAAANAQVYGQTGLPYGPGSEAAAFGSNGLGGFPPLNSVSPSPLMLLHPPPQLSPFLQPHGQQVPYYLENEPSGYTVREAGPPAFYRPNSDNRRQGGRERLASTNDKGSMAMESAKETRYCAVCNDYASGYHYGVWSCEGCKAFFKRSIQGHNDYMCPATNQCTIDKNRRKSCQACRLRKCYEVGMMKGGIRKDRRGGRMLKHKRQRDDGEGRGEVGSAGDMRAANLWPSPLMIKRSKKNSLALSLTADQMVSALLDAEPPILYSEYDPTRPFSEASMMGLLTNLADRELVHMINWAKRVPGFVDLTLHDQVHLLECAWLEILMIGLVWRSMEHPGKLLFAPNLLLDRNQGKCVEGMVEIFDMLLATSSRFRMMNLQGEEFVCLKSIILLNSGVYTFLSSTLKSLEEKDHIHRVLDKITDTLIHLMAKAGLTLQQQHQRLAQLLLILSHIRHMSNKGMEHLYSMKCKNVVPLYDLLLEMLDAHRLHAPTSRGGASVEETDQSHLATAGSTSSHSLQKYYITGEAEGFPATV

`Cc1c(Cn2ccnc2)c2ccccc2n1CCC(=O)O`: the Potency result in assay [1], in [2], in assay [3], in assay [4], in [5] and in assay [6] was “inactive” each time. For the same compound, the Potency result in [7], in assay [8], in assay [9], in assay [10], in assay [11] and in assay [12] was “inactive” each time. The Potency result in assay [13], in assay [14] and in [16] was “inactive” each time. The outcome in [15] and in assay [17] was inactive.
Turning to `Cc1ccc(C(C)c2ccc(C)c(C)c2)cc1C`, the Potency result in assay [1], in [2], in assay [3], in assay [4], in assay [5] and in assay [6] was “inactive” in each case. The Potency entry in assay [7], in [8], in assay [9], in assay [10], in [11] and in assay [12] was “inactive” each time. The Potency result in [18], in [14], in assay [16] and in assay [19] was “inactive” throughout. The compound was called inactive in [15] and in assay [17].
Take `CCOC(=O)CC(C)C`: the Potency result in assay [1], in assay [2], in assay [3], in assay [4], in assay [5] and in [6] was “inactive” in each case. In addition, the Potency result in assay [7], in assay [8], in assay [9], in assay [10], in assay [11] and in assay [12] was “inactive” each time. Besides, the Potency entry in assay [18], in [16] and in assay [19] was “inactive” in each case. The compound was called inactive in assay [15] and in assay [17].
Turning to `CCOc1nc2cccc(C(=O)O)c2n1Cc1ccc(-c2ccccc2-c2nn[nH]n2)cc1`, the Potency result in [1], in [2], in assay [3], in [4], in assay [5] and in [6] was “inactive” throughout. The Potency entry in assay [7], in assay [8], in [9], in assay [11], in assay [12] and in assay [18] was “inactive” throughout. Also, the Potency result in [13], in assay [14], in assay [16] and in [19] was “inactive” in each case. Also, the compound was called inactive in assay [15] and in assay [17].
As to `O=C=NC1CCC(CC2CCC(N=C=O)CC2)CC1` (configuration not stated), the Potency in assay [1] is 54.9 µM (active). Further, the Potency result in assay [2], in [3], in assay [4], in assay [5], in assay [6] and in [7] was “inactive” each time. In addition, the Potency result in assay [8], in assay [9], in assay [10], in [11] and in [14] was “inactive” in each case. Besides, the compound was called inactive in assay [15] and in assay [17].
Regarding `CCOc1ccc(NC(=O)CC(C)=O)cc1`, the Potency result in [1], in assay [2], in assay [3], in assay [4], in assay [5] and in [6] was “inactive” throughout. The Potency entry in [7], in assay [8], in assay [9], in assay [10], in assay [11] and in assay [12] was “inactive” in each case. In addition, the Potency result in assay [16] and in [19] was “inactive” in each case. Moreover, the compound was classed as inactive in assay [15] and in [17].
In the case of `C=C(C)C(=O)OC(C)C`, the Potency entry in assay [1], in [2], in [3], in assay [4], in assay [5] and in assay [6] was “inactive” in each case. Further, the Potency entry in assay [7], in assay [8], in assay [9], in assay [10], in assay [11] and in assay [12] was “inactive” each time. The Potency result in assay [18], in assay [14], in assay [16] and in [19] was “inactive” each time. The call in assay [15] and in assay [17] was inactive.
Take `CCN(CC)CCOC(=O)C1(c2ccccc2)CCCC1`: the Potency entry in [1], in [2], in assay [3], in assay [4], in assay [5] and in assay [6] was “inactive” each time. Further, the Potency entry in [7], in [8], in assay [9], in assay [10], in assay [11] and in [12] was “inactive” each time. The Potency result in assay [18], in [13], in assay [14], in assay [16] and in assay [19] was “inactive” throughout. In addition, the outcome in assay [15] and in assay [17] was inactive.
